Experimental data reported in ChEMBL document CHEMBL3988442, “University of Dundee, Small-Polar-MMV Screening Library” (2021).
Among all 67,000 compounds or so, about 300 (0.45%) showed an effect of 50% or more. What follows is part of a selection rich in strong results, with near analogues and random picks from the rest.

Target: Polyketide synthase Pks13 (Mycobacterium tuberculosis (strain ATCC 25618 / H37Rv)) (UniProt I6X8D2)
Test: Mycobacterium tuberculosis Polyketide synthase 13 Thioesterase (PKS13)
Format: functional
Set-up: scale not given: in the data most compounds retested in dose-response had high values
Conditions: 30 µM

Chain of Polyketide synthase Pks13 (Mycobacterium tuberculosis (strain ATCC 25618 / H37Rv)) (I6X8D2 whole entry): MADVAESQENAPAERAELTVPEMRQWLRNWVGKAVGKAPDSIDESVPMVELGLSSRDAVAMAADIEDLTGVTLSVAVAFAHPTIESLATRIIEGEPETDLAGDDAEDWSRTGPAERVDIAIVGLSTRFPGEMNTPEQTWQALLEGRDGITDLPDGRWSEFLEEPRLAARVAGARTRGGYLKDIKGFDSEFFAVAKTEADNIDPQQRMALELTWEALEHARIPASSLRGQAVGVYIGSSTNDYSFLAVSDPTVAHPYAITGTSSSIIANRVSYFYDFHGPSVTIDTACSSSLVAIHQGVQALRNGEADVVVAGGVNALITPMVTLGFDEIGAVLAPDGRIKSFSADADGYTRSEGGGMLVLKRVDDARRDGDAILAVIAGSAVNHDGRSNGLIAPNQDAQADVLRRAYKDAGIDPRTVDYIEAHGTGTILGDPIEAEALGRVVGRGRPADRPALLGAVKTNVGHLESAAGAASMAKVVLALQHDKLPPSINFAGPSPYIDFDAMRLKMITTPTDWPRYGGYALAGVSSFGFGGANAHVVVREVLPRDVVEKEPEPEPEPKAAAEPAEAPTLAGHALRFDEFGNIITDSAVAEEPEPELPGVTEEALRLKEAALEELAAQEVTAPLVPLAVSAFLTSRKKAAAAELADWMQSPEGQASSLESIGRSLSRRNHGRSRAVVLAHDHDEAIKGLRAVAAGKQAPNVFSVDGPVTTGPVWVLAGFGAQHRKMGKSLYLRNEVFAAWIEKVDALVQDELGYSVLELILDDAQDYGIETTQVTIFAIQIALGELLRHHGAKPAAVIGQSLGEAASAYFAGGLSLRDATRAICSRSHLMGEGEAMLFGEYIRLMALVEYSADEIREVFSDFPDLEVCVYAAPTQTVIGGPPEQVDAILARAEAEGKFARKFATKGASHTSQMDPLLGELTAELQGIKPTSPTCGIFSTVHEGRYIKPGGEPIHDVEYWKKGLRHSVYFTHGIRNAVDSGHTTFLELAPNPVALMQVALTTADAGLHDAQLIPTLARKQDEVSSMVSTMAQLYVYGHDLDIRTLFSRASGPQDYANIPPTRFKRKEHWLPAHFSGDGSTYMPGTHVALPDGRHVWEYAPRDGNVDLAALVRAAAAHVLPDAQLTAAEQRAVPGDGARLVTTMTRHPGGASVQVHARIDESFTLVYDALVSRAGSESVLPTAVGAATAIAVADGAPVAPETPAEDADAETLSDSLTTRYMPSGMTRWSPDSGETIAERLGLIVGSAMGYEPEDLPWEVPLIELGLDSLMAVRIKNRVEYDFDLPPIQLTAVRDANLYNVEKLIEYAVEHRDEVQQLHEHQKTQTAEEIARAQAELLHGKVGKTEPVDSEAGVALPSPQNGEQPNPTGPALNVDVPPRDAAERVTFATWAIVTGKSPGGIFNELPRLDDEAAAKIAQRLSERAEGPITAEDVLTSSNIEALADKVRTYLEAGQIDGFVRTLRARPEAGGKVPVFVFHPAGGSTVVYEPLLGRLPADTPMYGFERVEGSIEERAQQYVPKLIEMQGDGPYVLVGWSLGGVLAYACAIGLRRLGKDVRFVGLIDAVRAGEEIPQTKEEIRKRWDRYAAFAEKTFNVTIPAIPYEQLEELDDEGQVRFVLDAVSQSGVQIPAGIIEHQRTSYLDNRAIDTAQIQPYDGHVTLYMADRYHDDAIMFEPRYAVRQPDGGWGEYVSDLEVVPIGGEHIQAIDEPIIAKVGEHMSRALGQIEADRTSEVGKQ

SMILES	Percent Effect [%]
O=C([C@@H]1COC[C@H]2CN(CC3CCCC3)C[C@H]21)N1CCOCC1	-31.7
CC(=O)N1CCS(=O)(=O)[C@@H]2CCN(CC(C)C)CC[C@@H]21	-16.8
Cc1c(C(=O)N2CCS(=O)(=O)CC2)nnn1-c1ccc2ncccc2c1	-29.1
CC(CN1CCCC1=O)NC(=O)c1ccc(-c2ccco2)[nH]c1=O (configuration not stated)	73
COc1ccc(C(=O)NC2CCN(c3ncccn3)CC2)cc1F	-18.2
COc1ccnc(N2C[C@@H]3CC[C@H](C2)N(CC2CC2)C3)n1	-40.5
CC(=O)c1ccc(Nc2nc(N)nc3c2nc(C)n3C)cc1	2.22
CN1CCCC(N2CCN(c3nc4ccccn4c3C#N)CC2)C1 (configuration not stated)	15.1
CN(C)c1ncc2c(n1)C1(CCN(Cc3ccccc3)C1)COC2 (configuration not stated)	-6.74
CC(C)c1cc(NC(=O)CN2CCC(N3CCNC3=O)CC2)on1	0.26
Cc1c(C2=NS(=O)(=O)N(C)C(C(=O)Nc3ccc(Br)cc3)=C2)cnn1C	47
O=C(NCc1ccc2c(c1)OCCO2)N1CCC(CO)CC1	52.7
O=C1CC[C@H]2[C@H](CCN2c2ccccn2)N1CC1CCOCC1	-8.5
COCCNC(=O)c1cc(-c2cc[nH]n2)n2ccccc12	47.6
Cc1nc(O)cc(CNC(=O)CC[C@@H]2CCCN3CCCC[C@H]23)n1	-2.37
Cc1nn(C)cc1-c1ccnc(N(C)Cc2ccc(F)cc2)n1	-13.2
C[C@H]1C[C@H]2CN(S(=O)(=O)c3ccc(F)cc3)CC[C@@H]2O1	-20.4
Cc1csc2ncc(-c3ccnc(N4CCCC4)n3)c(=O)n12	137
Cc1nnsc1C(=O)N1CC[C@H](c2ccccc2)[C@@H]2[C@H]1CCCCN2C	56.9
CC(C)CN1CC[C@@H]2[C@@H]1CCN2C(=O)N(C)C	-18.3
CO[C@H]1CCN(S(=O)(=O)N(C)C)[C@@H]2CN(Cc3cccnc3)C[C@H]12	12.3
COCCN1CCCC2(CCN(c3nccnc3N(C)C)C2)C1=O (configuration not stated)	60.4
Cc1cc(CN2C[C@H]3CCC[C@@]3(COCC3CCOCC3)C2)no1	-40.7

SMILES	Percent Effect [%]
O=C(c1ccco1)N1CCO[C@@H]2CN(c3ccccc3)CC[C@@H]2C1	-28.4
c1cnc(NC[C@H]2OC[C@@H]3CCN(Cc4cccnc4)C[C@@H]32)nc1	-692
COc1ccc(CCC(C)Nc2cccc(SC)c2)cc1 (configuration not stated)	65.2
NC(=O)C1CCCN1C(=O)c1cc(C2CC2)nc2ccc(F)cc12 (configuration not stated)	-9.51
CC(C)n1cnc(-c2nc(C(=O)NC3CC3)c3ccccn23)c1	22.1
CCc1cnc(N2C[C@H]3C[C@H](C(=O)N(C)C)[C@@H](C2)O3)nc1	-7.42
CC(C)NC(=O)[C@@H]1CN(C(=O)C2CC2)C[C@]12Cc1ccccc1C(=O)N2	52.6
CO[C@@H]1CCN(Cc2cnn(C)c2)[C@@H]2CN(Cc3ccco3)C[C@@H]21	-33
Cc1ccccc1CN1CCN(c2ncnc3c2NC(=O)CN3)CC1	-5.54
Cc1cc(C(=O)N2C[C@@H]3COC[C@]3(c3nnc(C4CC4)o3)C2)on1	-7.03
CCCS(=O)(=O)N1C[C@H]2C[C@H](C(=O)N3CCOCC3)[C@@H](C1)O2	-22.9
Cc1ccc(N2CCO[C@H]3CN(Cc4ccc(F)cc4)C[C@H]32)nn1	4.79
COCCCN1CCN([C@@H]2c3ccccc3C3(CCNCC3)[C@H]2O)CC1	-9.22
CCCOc1ccccc1CCCNc1ncnc2oc(C)nc12	18
CC(C)c1cc(CN2CCC(N)CC2)no1	11.6
O=C(C1CCOCC1)N1C[C@H](OCc2cccnc2)[C@H]2COC[C@H]21	-10.6
CSCc1ccc(N2CCC(C(O)CC(C)C)CC2)nc1 (configuration not stated)	6.3
Cn1cc(-c2ncc3c(c2C(=O)O)CCN(CC2CC2)C3)cn1	-9.1
Cn1nnc(NCc2ccc(-c3ccc(Br)cc3)o2)n1	13.4
CS(=O)(=O)c1ccc(-c2cc(C3CC3)c(C#N)c(N)n2)cc1	62.7
Cn1cc(CN2C[C@H](Oc3ncccc3F)[C@H]3OCCC[C@H]32)cn1	4.64
CN(C)C(=O)CN1C[C@@H]2CC[C@H](C1)N(Cc1ccccc1C#N)C2	6.99
COC(=O)CNC(=O)Cn1ccc2cccc(OC)c21	-29.2

SMILES	Percent Effect [%]
Cc1ccc(N2CCC(C(O)Cc3ccccc3)CC2)nn1 (configuration not stated)	-23.2
CC(C)c1nc(CN(C)C2CCN(CCS(C)(=O)=O)C2)no1 (configuration not stated)	-22.6
CN(C)C[C@@H]1[C@H]2CN(C(=O)c3cc(=O)[nH]c4ccc(F)cc34)C[C@@H]12	55.8
CCn1c(SCC(=O)N2CCOCC2)nc2cc(C)[nH]c2c1=O	11.1
CCn1ncc(-c2cc(C(F)F)n3nc(CCC(=O)O)nc3n2)c1C	15.6
CN1C[C@@H]2CN(C(=O)C3CC=CC3)C[C@@H]2C1=O	-9.96
Cc1nc(C)n(C2CCCN(C(=O)c3cc4ccccc4n3C)C2)n1 (configuration not stated)	-20.9
Cn1ccnc1CN1CCN(CC2CC2)[C@@H]2CS(=O)(=O)C[C@@H]21	-9.98
Cn1ncc(C(=O)OCC2CCN(c3ccccc3)C2)c1C(F)F (configuration not stated)	11.4
COc1ccc(C2Nc3ccccc3NC3=C2C(=O)NC3)cc1OC (configuration not stated)	-7.87
Cc1oncc1C(=O)N1CC[C@@H]2[C@@H]1CC(=O)N2Cc1cccnc1	10.2
Cn1cc(-c2ncc3c(c2C(=O)O)CCN(CC2CCOC2)C3)cn1 (configuration not stated)	111
N#Cc1ccc(C(=O)O)nc1/C=C/c1cccc(Br)c1	-10.3
CN1CCC(NC(=O)c2cc(Cl)cc(Br)c2O)C1=O (configuration not stated)	11.2
O=C(Nc1cccnc1)[C@H]1CN(C2CCCC2)C[C@H]2OCC[C@@H]12	-36.1
CCOCC1CN(C(=O)c2cccn2C)Cc2cnn(CC3CC3)c21 (configuration not stated)	-11.3
O=C(COC[C@H]1CC[C@H]2[C@H](CCN2c2ncccn2)O1)N1CCCC1	-9.39
O=C(CCc1ccccc1)N1C[C@@H]2CN(Cc3ccoc3)CCO[C@@H]2C1	-7.96
Cc1cnn(CC(C)NCC(=O)NCCOc2ccccc2)c1 (configuration not stated)	95.2
c1ccc2c(c1)CN(c1ncnc3c1CCNC3)CCO2	-34
COc1ccc2nc(C3CC3)cc(C(=O)NCC(=O)N(C)C)c2c1	-13.4
